What was measured:
Assay in all cases: yeast three-hybrid, YBZ-1, SC-Leu-His + 0.5 mM 3-AT, 4 days
Details in all cases: tags: N-Gal4 AD-HA kept; label: inside an RPR1-promoter hybrid RNA with tandem MS2 sites; ssRNA
PUM1 PUF domain R7-KHF = PUM1 PUF domain R7-KHF (Homo sapiens, UniProt Q14671 828-1176, S1079K;N1080H;E1083F)
How it was run: (§1)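 A centromeric plasmid in strain YBZ-1 co-expressed Pumilio-1 PUF domain libraries, randomized at the three base-contacting residues of each repeat, with matching RNA elements; the strain carries a LexA–MS2 coat fusion and a HIS3 reporter. After four days on SC-Leu (input) or SC-Leu-His + 0.5 mM 3-AT (selection), the repeat regions were PCR-amplified and Illumina-sequenced. The interaction score is the log change in variant frequency from input to selection, using log2 and a pseudocount of 1 where absent.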

PUM1 PUF domain R1-VKK = PUM1 PUF domain R1-VKK (Homo sapiens, UniProt Q14671 828-1176, S863V;R864K;Q867K)
Chain of PUM1 PUF domain R1-VKK (Q14671 828-1176 S863V/R864K/Q867K): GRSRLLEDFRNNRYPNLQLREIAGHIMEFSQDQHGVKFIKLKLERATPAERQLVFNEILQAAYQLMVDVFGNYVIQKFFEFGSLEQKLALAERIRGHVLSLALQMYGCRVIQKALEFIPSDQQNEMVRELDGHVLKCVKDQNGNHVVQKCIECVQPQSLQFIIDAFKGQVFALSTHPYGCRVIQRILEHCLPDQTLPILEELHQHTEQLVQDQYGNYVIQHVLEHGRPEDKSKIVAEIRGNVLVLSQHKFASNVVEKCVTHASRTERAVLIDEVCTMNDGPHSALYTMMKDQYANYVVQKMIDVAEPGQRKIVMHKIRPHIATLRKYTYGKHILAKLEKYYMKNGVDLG
How it was run: as §1

PUM1 PUF domain R1-RNQ = PUM1 PUF domain R1-RNQ (Homo sapiens, UniProt Q14671 828-1176, S863R;R864N)
Chain of PUM1 PUF domain R1-RNQ (Q14671 828-1176 S863R/R864N): as the sequence (Q14671 828-1176 S863V/R864K/Q867K) above, with V36R, K37N, K40Q counted along it
How it was run: as §1

PUM1 PUF domain R7-QSN = PUM1 PUF domain R7-QSN (Homo sapiens, UniProt Q14671 828-1176, S1079Q;N1080S;E1083N)
Chain of PUM1 PUF domain R7-QSN (Q14671 828-1176 S1079Q/N1080S/E1083N): as the sequence (Q14671 828-1176 S863V/R864K/Q867K) above, with V36S, K37R, K40Q, S252Q, N253S, E256N counted along it
How it was run: as §1

PUM1 PUF domain R7-KVV = PUM1 PUF domain R7-KVV (Homo sapiens, UniProt Q14671 828-1176, S1079K;N1080V;E1083V)
Chain of PUM1 PUF domain R7-KVV (Q14671 828-1176 S1079K/N1080V/E1083V): as the sequence (Q14671 828-1176 S863V/R864K/Q867K) above, with V36S, K37R, K40Q, S252K, N253V, E256V counted along it
How it was run: as §1

PUM1 PUF domain R3-RNA = PUM1 PUF domain R3-RNA (Homo sapiens, UniProt Q14671 828-1176, C935R;R936N;Q939A)
Chain of PUM1 PUF domain R3-RNA (Q14671 828-1176 C935R/R936N/Q939A): as the sequence (Q14671 828-1176 S863V/R864K/Q867K) above, with V36S, K37R, K40Q, C108R, R109N, Q112A counted along it
How it was run: as §1

PUM1 PUF domain R3-GRW = PUM1 PUF domain R3-GRW (Homo sapiens, UniProt Q14671 828-1176, C935G;Q939W)
Chain of PUM1 PUF domain R3-GRW (Q14671 828-1176 C935G/Q939W): as the sequence (Q14671 828-1176 S863V/R864K/Q867K) above, with V36S, K37R, K40Q, C108G, Q112W counted along it
How it was run: as §1

PUM1 PUF domain R2-RKW = PUM1 PUF domain R2-RKW (Homo sapiens, UniProt Q14671 828-1176, N899R;Y900K;Q903W)
Chain of PUM1 PUF domain R2-RKW (Q14671 828-1176 N899R/Y900K/Q903W): as the sequence (Q14671 828-1176 S863V/R864K/Q867K) above, with V36S, K37R, K40Q, N72R, Y73K, Q76W counted along it
How it was run: as §1

PUM1 PUF domain R2-RHE = PUM1 PUF domain R2-RHE (Homo sapiens, UniProt Q14671 828-1176, N899R;Y900H;Q903E)
Chain of PUM1 PUF domain R2-RHE (Q14671 828-1176 N899R/Y900H/Q903E): as the sequence (Q14671 828-1176 S863V/R864K/Q867K) above, with V36S, K37R, K40Q, N72R, Y73H, Q76E counted along it
How it was run: as §1

PUM1 PUF domain R8-AYR = PUM1 PUF domain R8-AYR (Homo sapiens, UniProt Q14671 828-1176, N1122A;Q1126R)
Chain of PUM1 PUF domain R8-AYR (Q14671 828-1176 N1122A/Q1126R): as the sequence (Q14671 828-1176 S863V/R864K/Q867K) above, with V36S, K37R, K40Q, N295A, Q299R counted along it
How it was run: as §1

PUM1 PUF domain R8-PFH = PUM1 PUF domain R8-PFH (Homo sapiens, UniProt Q14671 828-1176, N1122P;Y1123F;Q1126H)
Chain of PUM1 PUF domain R8-PFH (Q14671 828-1176 N1122P/Y1123F/Q1126H): as the sequence (Q14671 828-1176 S863V/R864K/Q867K) above, with V36S, K37R, K40Q, N295P, Y296F, Q299H counted along it
How it was run: as §1

PUM1 PUF domain R8-RRH = PUM1 PUF domain R8-RRH (Homo sapiens, UniProt Q14671 828-1176, N1122R;Y1123R;Q1126H)
Chain of PUM1 PUF domain R8-RRH (Q14671 828-1176 N1122R/Y1123R/Q1126H): as the sequence (Q14671 828-1176 S863V/R864K/Q867K) above, with V36S, K37R, K40Q, N295R, Y296R, Q299H counted along it
How it was run: as §1

PUM1 PUF domain R3-PYY = PUM1 PUF domain R3-PYY (Homo sapiens, UniProt Q14671 828-1176, C935P;R936Y;Q939Y)
Chain of PUM1 PUF domain R3-PYY (Q14671 828-1176 C935P/R936Y/Q939Y): as the sequence (Q14671 828-1176 S863V/R864K/Q867K) above, with V36S, K37R, K40Q, C108P, R109Y, Q112Y counted along it
How it was run: as §1

PUM1 PUF domain R5-QSR = PUM1 PUF domain R5-QSR (Homo sapiens, UniProt Q14671 828-1176, C1007Q;R1008S;Q1011R)
Chain of PUM1 PUF domain R5-QSR (Q14671 828-1176 C1007Q/R1008S/Q1011R): as the sequence (Q14671 828-1176 S863V/R864K/Q867K) above, with V36S, K37R, K40Q, C180Q, R181S, Q184R counted along it
How it was run: as §1

PUM1 PUF domain R5-TRM = PUM1 PUF domain R5-TRM (Homo sapiens, UniProt Q14671 828-1176, C1007T;Q1011M)
Chain of PUM1 PUF domain R5-TRM (Q14671 828-1176 C1007T/Q1011M): as the sequence (Q14671 828-1176 S863V/R864K/Q867K) above, with V36S, K37R, K40Q, C180T, Q184M counted along it
How it was run: as §1

Chain of PUM1 PUF domain R7-KHF (Q14671 828-1176 S1079K/N1080H/E1083F): as the sequence (Q14671 828-1176 S863V/R864K/Q867K) above, with V36S, K37R, K40Q, S252K, N253H, E256F counted along it

GGCUAGAACUAGUGGAUCCCCCGGCGCCCGGCGGCUCGAGCCCGGGUAAGUCUAAAUAGUCUGCAUGCCGCCGGGCGCCAUGCCUGCAGGUCGACUCUAGAAAACAUG
binding signal (PUM1 PUF domain R7-KHF): 2.94 log2 enrichment (interaction score)

GGCUAGAACUAGUGGAUCCCCCGGCGCCCGGCGGCUCGAGCCCGGGUAAGUGUAAAUUGUCUGCAUGCCGCCGGGCGCCAUGCCUGCAGGUCGACUCUAGAAAACAUG
binding signal (PUM1 PUF domain R1-VKK): 2.11 log2 enrichment (interaction score)

GGCUAGAACUAGUGGAUCCCCCGGCGCCCGGCGGCUCGAGCCCGGGUAAGUGUAAAUCGUCUGCAUGCCGCCGGGCGCCAUGCCUGCAGGUCGACUCUAGAAAACAUG
binding signal (PUM1 PUF domain R1-RNQ): 4.55 log2 enrichment (interaction score)

GGCUAGAACUAGUGGAUCCCCCGGCGCCCGGCGGCUCGAGCCCGGGUAAGUUUAAAUAGUCUGCAUGCCGCCGGGCGCCAUGCCUGCAGGUCGACUCUAGAAAACAUG
binding signal (PUM1 PUF domain R7-QSN): 4.28 log2 enrichment (interaction score)
binding signal (PUM1 PUF domain R7-KVV): 2.62 log2 enrichment (interaction score)

GGCUAGAACUAGUGGAUCCCCCGGCGCCCGGCGGCUCGAGCCCGGGUAAGUGUAAUUAGUCUGCAUGCCGCCGGGCGCCAUGCCUGCAGGUCGACUCUAGAAAACAUG
binding signal (PUM1 PUF domain R3-RNA): 3.87 log2 enrichment (interaction score)
binding signal (PUM1 PUF domain R3-GRW): 0.31 log2 enrichment (interaction score)

GGCUAGAACUAGUGGAUCCCCCGGCGCCCGGCGGCUCGAGCCCGGGUAAGUGUAAAGAGUCUGCAUGCCGCCGGGCGCCAUGCCUGCAGGUCGACUCUAGAAAACAUG
binding signal (PUM1 PUF domain R2-RKW): 2.92 log2 enrichment (interaction score)
binding signal (PUM1 PUF domain R2-RHE): 3.71 log2 enrichment (interaction score)

GGCUAGAACUAGUGGAUCCCCCGGCGCCCGGCGGCUCGAGCCCGGGUAAGCGUAAAUAGUCUGCAUGCCGCCGGGCGCCAUGCCUGCAGGUCGACUCUAGAAAACAUG
binding signal (PUM1 PUF domain R8-AYR): 4.07 log2 enrichment (interaction score)
binding signal (PUM1 PUF domain R8-PFH): 2.98 log2 enrichment (interaction score)
binding signal (PUM1 PUF domain R8-RRH): 2.65 log2 enrichment (interaction score)

GGCUAGAACUAGUGGAUCCCCCGGCGCCCGGCGGCUCGAGCCCGGGUAAGUGUAAAUAGUCUGCAUGCCGCCGGGCGCCAUGCCUGCAGGUCGACUCUAGAAAACAUG
binding signal (PUM1 PUF domain R8-AYR): 4.26 log2 enrichment (interaction score)
binding signal (PUM1 PUF domain R8-RRH): 0.67 log2 enrichment (interaction score)
binding signal (PUM1 PUF domain R3-PYY): 6.39 log2 enrichment (interaction score)
binding signal (PUM1 PUF domain R3-GRW): 4.33 log2 enrichment (interaction score)
binding signal (PUM1 PUF domain R5-QSR): 1.54 log2 enrichment (interaction score)
binding signal (PUM1 PUF domain R5-TRM): 2.74 log2 enrichment (interaction score)

Reference: publication PMC8384837, “Expanding the binding specificity for RNA recognition by a PUF domain”
